From PubChem
ADAM17 inh – ADAM17 inhibitors, primary screen, biochemical, QFRET. recombinant ADAM17, EDANS/DABCYL FRET peptide cleavage. inhibition, % at 6.95 µM. 0.83% of 370,000 active;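 active = inhibition above the mean of compounds lying between control limits plus 3 SD, set per campaign, cut at about 8.5% in these data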;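 also: 0% = DMSO-only wells as the low control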
Target sequence (P78536 215-824 limits assumed): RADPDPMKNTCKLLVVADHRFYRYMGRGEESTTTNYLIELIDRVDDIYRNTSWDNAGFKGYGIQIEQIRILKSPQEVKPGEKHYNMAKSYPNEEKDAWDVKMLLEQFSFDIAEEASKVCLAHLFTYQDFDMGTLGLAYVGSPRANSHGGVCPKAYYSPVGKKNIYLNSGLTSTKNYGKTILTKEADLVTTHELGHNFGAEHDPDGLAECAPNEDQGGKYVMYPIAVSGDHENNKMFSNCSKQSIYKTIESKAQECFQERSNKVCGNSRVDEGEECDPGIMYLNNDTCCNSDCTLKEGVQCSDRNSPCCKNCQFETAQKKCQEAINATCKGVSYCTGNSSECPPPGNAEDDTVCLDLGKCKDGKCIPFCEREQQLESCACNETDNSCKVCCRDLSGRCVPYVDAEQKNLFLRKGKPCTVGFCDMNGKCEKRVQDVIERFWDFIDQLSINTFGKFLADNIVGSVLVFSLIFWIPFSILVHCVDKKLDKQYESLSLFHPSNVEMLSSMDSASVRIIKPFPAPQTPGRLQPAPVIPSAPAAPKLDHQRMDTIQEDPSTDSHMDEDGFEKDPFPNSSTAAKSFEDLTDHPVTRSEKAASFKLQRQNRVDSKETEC
KLK7 zymogen act – proKLK7 zymogen activators, primary screen, biochemical, fluorescence intensity | Kallikrein-7 (Homo sapiens), P49862 | purified proKLK7, EDANS-DABCYL substrate fluorescence; 100% is mature enzyme control, 0% vehicle | activation, % at 7 µM | 0.9% of 370,000 active;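 active = activation above the mean of all tested compounds plus 3 SD, computed per campaign excluding outliers beyond control limits, cut at about 13% in these data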
ADAM10 inh – human ADAM10 inhibitors, primary screen, biochemical, QFRET, HTS; Disintegrin and metalloproteinase domain-containing protein 10 (Homo sapiens), O14672; inhibition, % at 7 µM; 0.62% of 370,000 active; recombinant ADAM10, EDANS/DABCYL FRET peptide cleavage, 3 h; AID 720582, 2013;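 active = inhibition above a per-campaign cutoff equal to the mean of compounds falling between control-based bounds plus 3 SD, cut at about 20% in these data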;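 also: 0% = DMSO wells while the 100% control is not disclosed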
PLC-beta3 inh – human PLC-beta3 inhibitors, primary screen, biochemical, fluorescence; inhibition, % at 12.2 µM; AID 720704, 2013; 0.18% of 370,000 active; Purified PLC-beta3, fluorogenic substrate; 1-phosphatidylinositol 4,5-bisphosphate phosphodiesterase beta-3 (Homo sapiens), Q01970; in the data active = inhibition above about 11%;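 also: 0% = median of compound wells on plate and 100% = full blocker control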
PLCg1 inh – PLC-gamma1 enzyme inhibitors, primary screen, biochemical, fluorescence, purified enzyme | 1-phosphatidylinositol 4,5-bisphosphate phosphodiesterase gamma-1 (Homo sapiens), P19174 | fluorogenic substrate | inhibition, % at 12.2 µM | 0.84% of 370,000 active | AID 720700, 2013; in the data active = inhibition above about 9.5%
proKLK7 act conf – proKLK7 zymogen activators, confirmation, biochemical, fluorescence intensity, triplicate. shares compounds with KLK7 zymogen act. purified proKLK7, EDANS-DABCYL substrate fluorescence; scaled: vehicle 0, mature enzyme 100. activation, % at 7 µM. 68% of 3,200 active. AID 686949, 2013;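 active = activation, as change over the incubation, above the mean of all tested compounds plus 3 SD, cut at about 13% in these data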
EDANS interfere – EDANS-DABCYL substrate optical interference, artefact control for kallikrein-7 zymogen activator project, biochemical, fluorescence intensity, high throughput; shares compounds with KLK7 zymogen act; no enzyme, 4 h; solvent 0%, active enzyme control 100%; activation, % at 7 µM; 80% of 3,200 active; AID 686952, 2013;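 active = activation above the all-compound mean plus 3 SD, ignoring values outside control-based bounds, cut at about 4.8% in these data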;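 also: value is the 4 h activation minus the activation read at time zero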
EDANS interf – EDANS fluorescence interference in dose response, no enzyme. shares compounds with KLK7 zymogen act. EDANS-DABCYL peptide fluorescence interference. EC50, µM. 20% of 250 active. AID 720493;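 active = compounds that raise the fluorescence signal in this interference counterscreen, with EC50 at or below 10 µM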;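 also: intact quenched peptide substrate alone read at 355 nm excitation and 520 nm emission; signal is fluorescence gain from T0 to T4 after four hours at room temperature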
The depositor's hits bear a star; i = inactive; / = no result given. This is a sample that favours compounds with a hit; in the whole collection about 2.9% have one here.

SMILES	ADAM17 inh	KLK7 zymogen act	ADAM10 inh	PLC-beta3 inh	PLCg1 inh	proKLK7 act conf	EDANS interfere	others
O=C(NC1CCCCN(Cc2cccc(C(F)(F)F)c2)C1=O)c1ccc(Cl)c(Cl)c1 (stereo not drawn)	-5	0	-3	-3	-1	/	/
C=CCN(CC=C)Cc1c(O)ccc2c(=O)c(-c3ccccc3)coc12	-223	38*	i	i	i	26*	29*
CC(=O)c1cc(-c2ccccc2)c(=O)n2c1CCC2	-1	1	-8	-2	0	/	/
O=C(COC(=O)c1cccnc1Cl)NCC1CCCO1 (stereo not drawn)	-1	0	-6	2	-2	/	/
CCOC(=O)CNC(=O)N(C)[C@H]1C[C@H]2c3[nH]c4ccccc4c3CCN2C(=O)[C@H]1[C@H](C)O	i	73*	i	i	i	11	9.8*
Cc1ccc(OCCSc2nc3ccccc3n2CC(=O)O)cc1C	1	0	-1	-8	3	/	/
O=C(NCCN1CCC(n2c(=O)[nH]c3cc(Cl)ccc32)CC1)c1ccc(F)cc1	2	0	0	5	5	/	/
COc1ccc(-c2c(C)c3ccc(O)cc3oc2=O)cc1	i	82*	i	i	i	73*	83*
CC(C)c1ccc(C(=O)COC(=O)C(O)c2ccccc2)cc1 (stereo not drawn)	-2	-1	-3	2	1	/	/
COc1ccc(NC(=S)Nc2ccc3c(c2)c(=O)n(C)n3-c2ccccc2)cc1	-297	42*	i	i	i	36*	48*
COc1ccc(S[C@]2(C(=O)N3CCN(c4ncccn4)CC3)CC(=O)N(C(=O)c3ccccc3)[C@@H]2c2ccc(OC)cc2)cc1	4	0	-5	2	1	/	/
O=C(N/N=C/C(Br)=C/c1ccccc1)c1cccs1	2	0	9	-4	0	/	/
COn1c(=O)c(=O)n(O)c2ccccc21	0	0	0	3	4	/	/
Cc1ccc(-n2cc(CN3CCNC(=O)CC3)c(-c3ccc(F)cc3)n2)cc1	3	0	7	-7	5	/	/
O=C(Nc1ccc(-c2cn3ccsc3n2)cc1)c1ccc(F)c(S(=O)(=O)N2CCOCC2)c1	-8	18*	-11	-3	-2	-1	6.1*
COc1ccc(OC)c(/C=N/NC(=O)CN2CCSCC2)c1	-430	24*	i	i	i	56*	47*	EDANS interf=i
COc1ccc(C2c3ccc4ccccc4c3Oc3ncn(CCCO)c(=N)c32)cc1OC (stereo not drawn)	-2	0	-3	-7	1	/	/
COc1c2c(cc3c1c(=O)c1ccccc1n3C)OCO2	-279	45*	i	i	i	56*	77*
CCOC(=O)C1CCN(C(=O)c2cc3c(=O)n4ccccc4nc3s2)CC1	i	42*	i	i	i	68*	71*
CNc1cccc(-c2ccc(C(=O)N3CCOCC3)cc2)n1	-23	3	-86	-410	-302	/	/
COc1ccc(-c2cc(NC(=O)Cc3c[nH]c4ccccc34)ccc2Nc2cccnc2)c(OC)c1	3	-1	10	-5	0	/	/
COCCOC(=O)C1=C(C)NC(=O)NC1c1cn(-c2ccccc2)nc1-c1cccs1 (stereo not drawn)	0	0	-9	-7	-3	/	/
O=c1[nH]c(Nc2ccccn2)cc2ccccc12	-172	22*	i	-355	-224	21*	21*
CCCCCn1nnnc1C1(C)CN(S(C)(=O)=O)CC(=O)N1Cc1ccco1 (stereo not drawn)	1	-1	0	2	-1	/	/
Cc1c(O)c(=O)c2ccccc2n1C	i	92*	i	i	i	73*	64*
SMILES	ADAM17 inh	KLK7 zymogen act	ADAM10 inh	PLC-beta3 inh	PLCg1 inh	proKLK7 act conf	EDANS interfere	others
Nc1ccc2nc3n(c(=O)c2c1)CCC3	-357	17*	i	-295	-239	10	12*
N#Cc1c(C(F)(F)F)cc(C2CC2)[nH]c1=O	i	18*	i	-278	-237	16*	23*
O=C(c1ccc([N+](=O)[O-])cc1)N1CCN=C1SCc1ccccc1	1	-1	7	0	1	/	/
COc1ccc(-c2cc(C(=O)N/N=C(\C)c3cccnc3)c3ccccc3n2)cc1	-121	37*	-332	i	-414	-78	-71
CCCCON1C(=O)c2cccc3cccc(c23)C1=O	-89	2	-258	-21	-8	/	/
O=C1CCC(C(=O)OCc2cc(=O)oc3ccc4ccccc4c23)=NN1	-244	145*	i	-209	-149	357*	371*
O=C(Nc1cccc2c1[nH]c1ccccc12)C(F)(F)F	-4	21*	-16	-4	-3	16*	12*	EDANS interf=i
Cc1nc(Cl)c2c(n1)NC1=C(O2)C(=O)CCC1	-48	22*	-137	i	i	18*	22*
O=C(Nc1ccc2c(c1)OCO2)C(c1ccc(Cl)cc1)N1CCC2(CC1)OCCO2 (stereo not drawn)	1	18*	3	3	-3	0	-1
COCCNC(=O)COC(=O)c1cc(-c2ccc(OC)cc2)nc2ccccc12	-100	137*	-335	i	i	108*	119*
COc1cc(OC)cc(C(=O)Nc2ccc(S(=O)(=O)Nc3ncccn3)cc2)c1	-7	0	-3	-5	9	/	/
COc1ccccc1NS(=O)(=O)c1cccc(C(=O)N/N=C/c2ccc(NC(C)=O)cc2)c1	-70	235*	-75	-49	-30	-8	-4
Cc1cccc(-n2ncc3c(NC(C)C)ncnc32)c1	4	-1	-14	-3	-2	/	/
Cn1c(SCc2ccc(C(C)(C)C)cc2)nnc1-c1ccco1	1	0	5	1	0	/	/
COc1cc(C(C(=O)NC2CCCCC2)N(Cc2cccs2)C(=O)Cc2c[nH]c3ccccc23)cc(OC)c1OC (stereo not drawn)	3	1	-5	2	-2	/	/
